Assay outcomes deposited in PubChem by National Center for Advancing Translational Sciences (NCATS).
PLK1 PBD block: qHTS for Inhibitors of PLK1-PDB (polo-like kinase 1 - polo-box domain): Primary Screen; Serine/threonine-protein kinase PLK1 (Homo sapiens), P53350; Plk1 PBD binding of FITC phosphopeptide, fluorescence polarization; Potency, µM, usual class: inhibitors; 360,000 compounds, 2.8% hits; further: series mostly up to about 57 µM; nearly all actives have a fitted effect of over 65% in size
MBNL1-CUG inh: qHTS Assay for Inhibitors of MBNL1-poly(CUG) RNA binding. Potency, µM (top dose mostly 57.5 µM), actives largely listed as inhibitors. TR-FRET MBNL1-His/biotin-(CUG)12 binding, 665/545 ratio. AID 2675, 2010. 280,000 compounds, 0.036% hits; active means well fitted inhibition curve with a large enough effect in the signal ratio, with a control signal flat, not every such curve was filed as active; inconclusive means small, poorly fitted or top-dose-only effect, or effect the other way, or a change in a side signal; inactive means no such curve, though single readings can be large or run the other way; the % refers to the signal ratio
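Compounds (final 92 nM to 58 uM) are added to His-tagged MBNL1 and biotin-(CUG)12, then terbium anti-His antibody and streptavidin-XL665 (5 nM final). After 60 min at room temperature, the 665/545 nm ratio is read.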
CBFb-RUNX1 inh: qHTS Assay for Compounds Blocking the Interaction Between CBF-beta and RUNX1 for the Treatment of Acute Myeloid Leukemia; AlphaScreen CBFb-His/RUNX1-biotin binding, biochemical; Potency, µM (series often up to 59.8 µM), hits mostly inhibitors; 230,000 tested, under 10 active; AID 1477, 2009
Target sequence (Q01196 whole entry, looked up): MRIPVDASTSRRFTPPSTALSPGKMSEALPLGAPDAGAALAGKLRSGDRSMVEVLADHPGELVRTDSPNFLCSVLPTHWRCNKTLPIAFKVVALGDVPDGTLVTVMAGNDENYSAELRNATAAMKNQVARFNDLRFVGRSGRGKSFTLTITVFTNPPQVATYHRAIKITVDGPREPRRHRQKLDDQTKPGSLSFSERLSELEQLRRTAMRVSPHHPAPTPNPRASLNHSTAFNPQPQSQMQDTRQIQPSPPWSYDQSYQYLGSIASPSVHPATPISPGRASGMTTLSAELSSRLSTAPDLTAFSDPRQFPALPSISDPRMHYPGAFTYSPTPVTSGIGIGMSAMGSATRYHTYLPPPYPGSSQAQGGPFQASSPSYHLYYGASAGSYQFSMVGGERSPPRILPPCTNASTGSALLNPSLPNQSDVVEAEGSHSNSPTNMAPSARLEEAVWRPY
Target sequence (Q13951 whole entry, looked up): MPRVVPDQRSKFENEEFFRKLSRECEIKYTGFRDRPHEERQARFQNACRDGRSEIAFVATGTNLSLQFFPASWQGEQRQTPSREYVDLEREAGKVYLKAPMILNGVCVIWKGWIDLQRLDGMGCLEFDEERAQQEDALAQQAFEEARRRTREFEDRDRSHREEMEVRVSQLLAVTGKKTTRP
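CBFb-His/RUNX1-biotin, 30 nM each, preincubated 20 min RT; compound 15 min RT; Ni + streptavidin beads 50 ng each, 90 min RT; AlphaScreen read.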
VDR inhibitor: Inhibitors of the vitamin D receptor (VDR): qHTS; Potency, µM, usual class: inhibitors; VDR-SRC2-3 peptide fluorescence polarization, 2 h; AID 504847, 2011; Vitamin D3 receptor (Homo sapiens), P11473; 400,000 compounds, 0.93% hits
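Reagent solutions, kept cold and dark, are dispensed first; compounds are then pinned in at 23 nl, plates briefly spun, and incubated 2 h at ambient temperature. Inhibition of VDR–SRC2-3 peptide binding is read by fluorescence polarization.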
KCNH2 3.1 inh: qHTS for Inhibitors of KCHN2 3.1: Mutant qHTS; Potassium voltage-gated channel subfamily H member 2, brain isoform KCNH2 3.1 (human); U2OS KCNH2 3.1, thallium flux FluxOr; hits give low values; activity change, % (tested at about 1.8 µM); 340,000 compounds, 0.95% hits;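 active means maximum activity change below -70%; inconclusive means maximum activity change from -70% to -50%; inactive means maximum activity change above -50%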;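 further: thallium influx rate constant from kinetic fluorescence after stimulation buffer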
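Thallium flux read-out: FluxOr dye with Red40 quencher in HBSS/HEPES, 45 min at RT. Rate constants from kinetic reads were normalized to positive and negative DMSO controls. Cells: U2OS virally expressing the 3.1 isoform.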
hERG WT inh: qHTS for Inhibitors of KCHN2 3.1: Wildtype qHTS | activity change, % at 1.84 µM | Voltage-gated inwardly rectifying potassium channel KCNH2 (Homo sapiens), Q12809 | AID 720551, 2013 | 340,000 compounds, 0.37% hits | U2OS, BacMam KCNH2, thallium flux FluxOr; hits give low values;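 active means maximum activity change below -70%; inconclusive means maximum activity change between -70% and -50%; inactive means maximum activity change above -50%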
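U2OS cells were transduced with wild-type KCNH2 virus (2.03 x 10^8 / mL) for 4 h at room temperature, then cultured overnight at 37 C. Thallium flux was read with FluxOr dye. Rate constants were normalized to DMSO controls.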
USP1-UAF1 confirm: Inhibitors of USP1/UAF1: Hit Validation in Primary Assay. shares compounds with VDR inhibitor. Ub-Rhodamine cleavage, fluorescence kinetic read. Potency, µM (top dose mostly 56.8 µM), usual class: inhibitors. 50 compounds, 50% hits. AID 540327, 2011
VDR inh confirm: qHTS for Inhibitors of the vitamin D receptor (VDR): Hit Validation in Primary Screen | shares compounds with VDR inhibitor | VDR-coactivator inhibition assay, qHTS confirmation | Potency, µM, hits mostly inhibitors | 840 compounds, 89% hits | AID 602199, 2012
VDR FP: qHTS for Inhibitors of the vitamin D receptor (VDR): Hit Validation using a Fluorescein Assay; shares compounds with VDR inhibitor; Potency, µM (doses to about 57.1 µM), most hits filed as inhibitors; VDR-coactivator binding, fluorescein fluorescence polarization; 840 compounds, 48% hits
VDR bla: qHTS for Inhibitors of the vitamin D receptor (VDR): Hit Validation using a Beta-Lactamase Assay; VDR beta-lactamase reporter cells, FRET ratio; cells co-treated with VDR agonist LG190178; shares compounds with VDR inhibitor; Potency, µM (highest dose often 46.1 µM), most hits filed as inhibitors; 840 compounds, 23% hits
VDR viability: qHTS for Inhibitors of the vitamin D receptor (VDR): Hit Validation using a Cytotoxicity Assay; shares compounds with VDR inhibitor; cytotoxicity counter-screen, cell viability, qHTS; Potency, µM (series often up to 48.3 µM), hits mostly cytotoxic; 840 compounds, 18% hits; AID 602204, 2012; further: nearly all actives have a fitted effect of over 75% in size
Large screens that a line does not name were inactive (follow-up assays come after a bar, where shown). Sampled rows, rich in hits. Any-hit rate of the full collection: about 3.8%. Unless noted, the call rests on the fitted dose curve; in most records, active means well fitted curve in the direction sought with a large enough effect; inconclusive means small, poorly fitted or top-dose-only effect, or another doubt; inactive means no such curve, though single readings can be large; an effect the other way counts as inactive or inconclusive.

O=C1Nc2ccc(Br)cc2C1=Nc1cccnc1	PLK1 PBD block inconclusive, VDR inhibitor 25µM | VDR inh confirm 9.5 | VDR FP inactive | VDR bla inactive | VDR viability inconclusive
COc1cccc(Cn2c(=O)cc(C)c3c(C)nn(-c4ccc(C)cc4)c32)c1	none (no result: PLK1 PBD block, MBNL1-CUG inh, CBFb-RUNX1 inh, KCNH2 3.1 inh, hERG WT inh)
CCOc1ccc(C2c3[nH]c4ccccc4c3CCN2C(=O)CCc2ccccc2)cc1 (stereo unspecified)	none (no result: PLK1 PBD block, MBNL1-CUG inh, CBFb-RUNX1 inh, KCNH2 3.1 inh, hERG WT inh)
COc1ccc(OC)c(-c2c3cc(O)c(=O)cc-3oc3cc(O)c(O)cc23)c1	PLK1 PBD block 2.1µM, VDR inhibitor 25µM (no result: MBNL1-CUG inh, CBFb-RUNX1 inh) | VDR inh confirm 24 | VDR FP inconclusive | VDR bla inactive | VDR viability inconclusive
Cn1c(/C(C#N)=C/c2ccc(O)cc2)nc2ccccc21	hERG WT inh inconclusive
CCc1ccccc1NC(=O)Cn1c(=O)n(Cc2ccc(OC)cc2)c(=O)c2oc3ccccc3c21	none (no result: PLK1 PBD block, MBNL1-CUG inh, CBFb-RUNX1 inh, KCNH2 3.1 inh, hERG WT inh)
CCN(CC)c1ccc(NC(=O)COc2ccccc2C#N)cc1S(=O)(=O)Nc1ccccc1OC	PLK1 PBD block 5.3µM, VDR inhibitor 79µM | VDR inh confirm 9.5 | VDR FP inconclusive | VDR bla inactive | VDR viability inactive
O=C(Nc1nnc(-c2ccc3c(c2)CCCC3)o1)c1c(F)cccc1F	none
CC1(C)CC(=O)c2cc(-c3nc(-c4ccc(Cl)cc4)cs3)c(=O)n(-c3ccc(F)cc3)c2C1	none (no result: PLK1 PBD block, MBNL1-CUG inh, CBFb-RUNX1 inh, KCNH2 3.1 inh, hERG WT inh)
Cc1ccc(NC(=O)c2nc(S(=O)(=O)Cc3ccccc3F)ncc2Cl)cc1C	none (no result: PLK1 PBD block, MBNL1-CUG inh, CBFb-RUNX1 inh, VDR inhibitor, KCNH2 3.1 inh, hERG WT inh) | VDR inh confirm 3.2 | VDR FP 3.2µM | VDR bla 9.2µM | VDR viability 15µM
O=[N+]([O-])c1ccc(S(=O)(=O)c2cccc(C(F)(F)F)c2)nc1	PLK1 PBD block 2.7µM, VDR inhibitor 28µM (no result: MBNL1-CUG inh, CBFb-RUNX1 inh) | VDR inh confirm 6.7 | VDR FP inconclusive | VDR bla 16µM | VDR viability inconclusive
Cc1ccccc1OCc1nc2ccc(S(=O)(=O)N3CCOCC3)cc2[nH]1	PLK1 PBD block 9.5µM, VDR inhibitor 40µM | VDR inh confirm 21 | VDR FP inconclusive | VDR bla inactive | VDR viability inactive
Cc1c(CCNC(=O)c2ccc(C(C)(C)C)cc2)sc2nc(-c3ccc(F)cc3)nn12	none (no result: PLK1 PBD block, MBNL1-CUG inh, CBFb-RUNX1 inh, KCNH2 3.1 inh, hERG WT inh)
C[C@@H]1c2ccccc2CN1CC1=NCCN1	none (no result: PLK1 PBD block, MBNL1-CUG inh, KCNH2 3.1 inh, hERG WT inh) | USP1-UAF1 confirm inactive
CC(=O)Nc1sc(N/N=C\c2ccccc2)nc1-c1cccs1	PLK1 PBD block inconclusive, VDR inhibitor 32µM | VDR inh confirm 3.4 | VDR FP inconclusive | VDR bla inactive | VDR viability inactive
Clc1cccc(CSc2nnc(C3CCNCC3)o2)c1	none (no result: PLK1 PBD block, MBNL1-CUG inh, CBFb-RUNX1 inh, KCNH2 3.1 inh, hERG WT inh)
Cc1ccc(-c2nnc(Nc3cccc(Br)c3)c3ccccc23)cc1S(=O)(=O)N1CCCCC1	none (no result: PLK1 PBD block, MBNL1-CUG inh, CBFb-RUNX1 inh, KCNH2 3.1 inh, hERG WT inh)
O=C(/C=C/c1ccccc1)n1cnnc1SC/C=C/c1ccccc1	PLK1 PBD block inconclusive, VDR inhibitor 40µM | VDR inh confirm 17 | VDR FP inconclusive | VDR bla inactive | VDR viability inactive
Cn1c(/C(C#N)=C/c2ccc(C(F)(F)F)cc2)nc2ccccc21	VDR inhibitor 28µM (no result: PLK1 PBD block, MBNL1-CUG inh, CBFb-RUNX1 inh, KCNH2 3.1 inh, hERG WT inh) | VDR inh confirm 14 | VDR FP 8.9µM | VDR bla 18µM | VDR viability inconclusive
CC(C)CC(=O)N1CCN(C(=O)c2ccco2)CC1	none
COc1ccc(CCNC(=O)c2cccc(Br)c2)cc1OC	none (no result: CBFb-RUNX1 inh)
CSc1nc(-c2ccco2)nn1S(=O)(=O)c1ccccc1	none (no result: PLK1 PBD block, VDR inhibitor, KCNH2 3.1 inh, hERG WT inh)
COc1ccc(NC(=O)c2c(C)oc3ccc(O)c(CN4CCN(Cc5ccccc5)CC4)c23)cc1	none (no result: PLK1 PBD block, MBNL1-CUG inh, CBFb-RUNX1 inh, KCNH2 3.1 inh, hERG WT inh)
COc1ccc(OC)c(/C=C/C(=O)c2ccc(Cl)cc2)c1	VDR inhibitor 45µM | VDR inh confirm 18 | VDR FP 22µM | VDR bla inconclusive | VDR viability inactive
CCc1ccc(C(=O)/C=C/c2ccc([N+](=O)[O-])o2)cc1	PLK1 PBD block 6µM, MBNL1-CUG inh inconclusive, VDR inhibitor 32µM | VDR inh confirm 6.7 | VDR FP inconclusive | VDR bla 16µM | VDR viability inconclusive
CC1(C)CC(=O)C(C(c2ccc(Br)cc2)C2C(=O)CC(C)(C)CC2=O)C(=O)C1	PLK1 PBD block 19µM, VDR inhibitor 25µM (no result: CBFb-RUNX1 inh) | VDR inh confirm 30 | VDR FP 18µM | VDR bla inactive | VDR viability inactive
CCc1ccc(NC(=O)c2nnn(Cc3cccc(C(F)(F)F)c3)c2N)cc1	none (no result: PLK1 PBD block, MBNL1-CUG inh, CBFb-RUNX1 inh, KCNH2 3.1 inh, hERG WT inh)
